From PubChem
Shown are actives, neighbours in structure and some others; about 2.4% of the full set was active somewhere.
Rango dissoc inh: prevents RanGTP from dissociating the Rango-importin beta complex. Biochemical FRET Rango-importin beta, RanGTP-induced dissociation. Potency, µM (titrated, usually from 46.1 µM), for inactives: top-dose activity change, negative = inhibition. 0.071% of 340,000 active. AID 540253; calls by dose curve; note: % of control where 0% means no effect; nearly all actives have a fitted effect of over 45% in size
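FRET read at 45 min, room temperature: inhibitors block the CFP/YFP signal rise when RanGTP (0.6 uM Ran, 2 mM GTP, 0.2 uM RCC1) frees Rango (0.1 uM) from importin beta (0.25 uM). Pre-read after 5 min compound exposure flags interference.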
Rango-impB inh: Rango-importin beta binding inhibition; Potency, µM (doses to about 92.2 µM), for the others: at the highest dose inhibition of complex formation; 0.031% of 340,000 active; Rango CFP/YFP FRET sensor + importin beta, 45 min; calls by dose curve;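 note: 0% = DMSO wells and 100% = buffer wells lacking importin beta; nearly all actives have a fitted effect of over 15% in size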
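FRET biosensor Rango (snurportin 1 IBB between N-terminal EYFP and C-terminal Cerulean), 50 nM in PBS/1 mM DTT/0.02% Tween-20/0.1% BSA, preincubated 5 min RT with compound; 0.125 microM importin beta added, 45 min RT, CFP/YFP FRET ratio read.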
TDP1 inh: TDP1 (human) enzyme inhibition | Potency, µM (highest dose often 130 µM), for the others: at the highest dose activity change, negative = inhibition, usual class: inhibitors | AID 485290 | 0.28% of 350,000 active | recombinant TDP1, AlphaScreen DNA substrate cleavage | Q9NUW8; note: % is set by controls: 0 for no effect and ±100 for the full control effect; nearly all actives have a fitted effect of over 40% in size
Target sequence (Q9NUW8 whole entry, looked up): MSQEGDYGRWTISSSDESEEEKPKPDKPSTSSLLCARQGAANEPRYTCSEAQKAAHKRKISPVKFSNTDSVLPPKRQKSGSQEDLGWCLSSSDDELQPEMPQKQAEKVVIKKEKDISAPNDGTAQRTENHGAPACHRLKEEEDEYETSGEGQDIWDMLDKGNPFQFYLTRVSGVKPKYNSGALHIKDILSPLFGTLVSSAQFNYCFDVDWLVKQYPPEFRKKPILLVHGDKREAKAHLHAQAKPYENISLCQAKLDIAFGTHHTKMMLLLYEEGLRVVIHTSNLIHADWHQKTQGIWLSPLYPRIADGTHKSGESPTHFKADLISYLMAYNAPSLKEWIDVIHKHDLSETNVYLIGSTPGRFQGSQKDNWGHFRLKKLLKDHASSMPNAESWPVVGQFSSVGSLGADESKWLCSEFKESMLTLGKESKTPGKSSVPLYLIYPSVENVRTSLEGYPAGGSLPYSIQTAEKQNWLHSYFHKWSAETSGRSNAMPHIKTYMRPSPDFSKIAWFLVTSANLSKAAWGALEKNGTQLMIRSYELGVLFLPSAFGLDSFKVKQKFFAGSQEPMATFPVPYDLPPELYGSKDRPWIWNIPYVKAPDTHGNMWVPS
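Here, a 5' biotin and 3' phosphotyrosine-FITC DNA oligonucleotide reports Tdp1 activity: intact substrate bridges AlphaScreen beads, while cleavage leaves a 3' phosphate and drops signal. All incubations at room temperature.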
ClpP mod: qHTS Assay for Activators of ClpP; ATP-dependent Clp protease proteolytic subunit (Bacillus subtilis (strain 168)), P80244; purified B. subtilis ClpP, FRET peptide cleavage, 20 min; Potency, µM (doses to about 57.5 µM), for the others: at the highest dose activity change, negative = active; 1.9% of 340,000 active; AID 651965, 2013; active = well fitted falling curve with a large enough effect; inconclusive = small, poorly fitted or top-dose-only effect; inactive = no such curve, though single readings can be large or run the other way; note: the source files actives as falling curves though it sought activators and does not explain the sign; nearly all actives have a fitted effect of over 65% in size
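FRET quenching reversal measured ClpP activation: 10 microg/mL B. subtilis ClpP at pH 8 with the FRET-FV decapeptide, read at 430 nm after 320 nm excitation. The 20-min minus 0-min signal was scaled between DMSO/no-enzyme wells and ADEP (5.8 microM final).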
ALOX12 inh: ALOX12 (human) lipoxygenase inhibition; P18054; purified 12hLO, xylenol orange hydroperoxide absorbance; Potency, µM (top dose mostly 108 µM), inactives show at the highest dose activity change, negative = inhibition, most hits filed as inhibitors; 1.1% of 580,000 active; note: % is set by controls: 0 for no effect and ±100 for the full control effect
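Purified human 12hLO (150 nM final) in 25 mM Hepes, 0.01% Triton X-100, pH 7.0 was preincubated 15 min at room temperature with compound. Then 40 uM arachidonic acid was added, 30 min. Hydroperoxide was read by Fe-XO absorbance ratio 573/405 nm.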
PTAP TSG101 blk: blocks PTAP/TSG101 interaction to inhibit HIV-1 budding. Fluorescence polarization, FITC-PTAP peptide / Tsg101 binding. Potency, µM (highest dose often 115 µM), for the others: at the highest dose activity change, negative = inhibition, hits mostly inhibitors. 340,000 tested, under 10 active. AID 493005; active = well fitted inhibition curve with a large enough effect in the main read-out, with a control signal flat, not every such curve was filed as active; inconclusive = small, poorly fitted or top-dose-only effect, or effect the other way, or a change in a side signal; inactive = no such curve, though single readings can be large or run the other way; note: % of control where 0% means no effect
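Tsg101 binding domain (10 uM final) was mixed with compound and a FITC-labeled PTAP peptide (50 nM final) in HEPES pH 7.5 buffer with NaCl, Tween 20, EDTA and TCEP; fluorescence polarization was read after 20 min at r.t.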
The depositor's hits bear a star; ? = inconclusive; . = not tested or not shown; ! = not active in a repeat; [ ] = dose if it differs, or a comment. Unless noted, calls come from the whole dose curve; as a rule, active = well fitted curve in the direction sought with a large enough effect; inconclusive = small, poorly fitted or top-dose-only effect, or another doubt; inactive = no such curve, though single readings can be large; an effect the other way counts as inactive or inconclusive. Potency is the fitted concentration of half-maximal effect.

SMILES	Rango dissoc inh	Rango-impB inh	TDP1 inh	ClpP mod	ALOX12 inh	PTAP TSG101 blk
O=C(Nc1ccc(Br)cn1)c1cccc(-c2cc3ccccc3oc2=O)c1	4%	-3%	-8%	14µM*	-19%	-11%
O=c1[nH]c2ccccc2nc1-c1cccs1	?	?	-3%	14µM*	5%	-6%
COc1ccc(OCCCC(=O)Oc2ccc3oc4ccccc4c3c2)cc1	.	.	.	.	13µM*	.
Cc1[nH][nH]c(=O)c1C(c1ccc(-c2ccccc2C(=O)O)o1)c1c(C)[nH][nH]c1=O	0%	1%	.	.	?	-1%
CC(C)Sc1ccc(Cl)nn1	.	.	.	.	-18%	.
O=c1cc(-c2ccc(O)c(O)c2)oc2c1ccc1ccccc12	0%	?	-4%	0%	0.35µM*	9%
O=C1Cc2cccc3cccc1c23	-4%	0%	-4%	22µM*	-24%	-7%
O=C(O)C(c1c[nH]c2cc(F)ccc12)N1CCN(C(c2ccccc2)c2ccccc2)CC1 (configuration not stated)	.	.	.	.	18µM*	.
O=c1cc(-c2c(O)c3ccccc3n(Cc3ccccc3)c2=O)[nH][nH]1	12%	0%	5%	.	25µM*	-2%
OC(c1ccccc1)(c1ccccc1)C1CCN(CCCOc2ccc(-c3ccc(F)cc3F)cc2)CC1	.	.	.	.	40µM*	.
Cc1c(Cl)cccc1NC(=S)NCCc1ccc(C(F)(F)F)cc1	0%	-3%	5%	.	40µM*	0%
CCn1nc(C)c2c(-c3ccccc3)cc(OC(C)C(=O)Nc3cccc(OC)c3)nc21 (configuration not stated)	.	.	.	.	-26%	.
COc1cc(Nc2nc(SCc3cccc(Cl)c3)nc3ccccc23)cc(OC)c1	.	.	-10%	32µM*	?	.
COCCN1C[C@H]2CN(Cc3ccccc3)CCN2C1=O	.	.	.	.	21%[176 µM]	.
C=CCN1C(=O)S/C(=C/c2cn(CC(=O)O)c3ccccc23)C1=O	.	.	.	.	32µM*	.
Cc1cc(Br)cn2c(Cc3cccc(Cl)c3)c(-c3ccco3)nc12	.	.	.	-13%	?	.
CCN(CC)CCCNC(=O)c1ccc(Cn2c(SCc3ccccc3)nc3cccnc32)cc1	.	.	7%	4%	?	.
O=C1OC(c2cccc([N+](=O)[O-])c2)C2(CCCC2)C(=O)C12CCCCC2 (configuration not stated)	10%	-1%	3%	?	-17%	3%
COCCn1c(=O)[nH]c2cc(C(=O)OC)ccc2c1=O	-16%	0%	8%	28µM*	-16%	-7%
Cc1cccc(CN2CCCC(C(=O)O)CCNC(=O)CC2)c1 (configuration not stated)	.	.	.	.	34%	.
COC(=O)C1=C(C)NC(C)=C(C(=O)OC)C1c1ccc(-c2cccc(Cl)c2Cl)o1	2%	?	3%	25µM*	0%	-9%
COc1cc2cc(CN(Cc3cccnc3)C(=O)Nc3ccccc3)c(=O)[nH]c2cc1OC	8%	-2%	0%	.	6%	-2%
CN(C)C(=O)c1ccc(-c2ncc3c(n2)OCCN(Cc2ccc(F)cc2F)C3=O)cc1	.	.	.	.	25%[176 µM]	.
CCNc1nc2c(c(=O)n(C)c(=O)n2C)n1Cc1ccc(Cl)cc1	-10%	2%	.	0%	-17%	3%
CCCCn1c(/C=C/c2ccco2)nc2ccccc21	?	?	0%	-30%	?	0%
COc1ccc(-n2nc(C)c(CCC(=O)NCC(C)C)c2Oc2ccccc2)cc1	.	.	.	.	12%	.
Fc1ccc(N/N=C/c2ccc(Cl)c(Cl)c2)c(F)c1	.	.	.	.	35µM*	.
